Measurements published in PubChem BioAssay AID588342 (National Center for Advancing Translational Sciences (NCATS), 2011).
Screen size: about 360,000 compounds; about 25,000 (6.9%) were called active. Another 9% or so got no clear call; they are omitted. Only a selection was taken, and actives are over-represented in it overall. Values without a mark were called inactive. Calls come from the whole dose curve; as a rule, active = well fitted inhibition curve with a large enough effect; inconclusive = small, poorly fitted or top-dose-only effect; inactive = flat fitted curve, though single readings scatter.

What follows are molecules tested against Luciferin 4-monooxygenase (Photinus pyralis) (UniProt P08659) (assay: qHTS profiling assay for firefly luciferase inhibitor/activator using purifed enzyme and Km concentrations of substrates (counterscreen for miR-21 project)). Conditions: purified FLuc, luminescence inhibition; series mostly up to 57.5 µM; activity change, negative = inhibition: at the top concentration.
Sequence of Luciferin 4-monooxygenase (Photinus pyralis) (P08659 whole entry, looked up): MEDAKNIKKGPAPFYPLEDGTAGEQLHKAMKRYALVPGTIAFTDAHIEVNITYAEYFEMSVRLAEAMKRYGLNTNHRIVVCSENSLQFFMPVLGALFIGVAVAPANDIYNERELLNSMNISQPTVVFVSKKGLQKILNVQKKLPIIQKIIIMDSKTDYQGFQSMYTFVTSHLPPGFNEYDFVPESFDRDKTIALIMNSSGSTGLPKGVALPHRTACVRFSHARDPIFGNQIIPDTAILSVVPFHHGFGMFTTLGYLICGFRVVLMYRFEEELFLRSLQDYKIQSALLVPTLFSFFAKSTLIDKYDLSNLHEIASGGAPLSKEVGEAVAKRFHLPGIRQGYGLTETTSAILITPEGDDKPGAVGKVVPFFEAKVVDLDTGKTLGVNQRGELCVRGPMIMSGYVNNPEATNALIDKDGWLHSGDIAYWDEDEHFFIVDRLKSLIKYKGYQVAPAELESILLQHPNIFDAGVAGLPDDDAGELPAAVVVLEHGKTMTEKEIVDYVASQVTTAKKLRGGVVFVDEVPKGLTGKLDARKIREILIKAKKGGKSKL
In short: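 Purified P. pyralis luciferase (10nM final) with 10uM D-luciferin and 10uM ATP (Km levels) in 50mM Tris acetate pH 7.5, 10mM Mg acetate, 0.01% Tween-20, 0.05% BSA; qHTS 6-point titration, ~60 µM downward; luminescence read.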
Note: nearly all actives have a fitted effect of over 55% in size.
Potency is the fitted concentration of half-maximal effect.
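Throughout, for activity change, negative = inhibition: plate controls were vehicle for no effect and reference inhibitor for full effect.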

Structure (SMILES) | activity change, negative = inhibition | Potency
CCCCC(=O)NCc1ccc(F)cc1 | 0.712% | 
CCOC(=O)c1ccc(NC(=O)Cn2cc(S(=O)(=O)Cc3ccccc3F)c3ccccc32)cc1 | -13.5% | 
CC(=O)OC1=C(C(C)=O)N(Cc2ccccc2)S(=O)(=O)c2ccccc21 | -2.47% | 
COCCCNc1nc2c(-c3cccc(C)c3)nnn2c2ccc(Cl)cc12 | -15.6% | 
CCN1CCc2nc3sc(C(=O)Nc4ccccc4OC(F)(F)F)c(N)c3cc2C1 | 0.475% | 
Cc1cccc(NC(=O)c2cc3c(C)nn(-c4ccccc4)c3s2)c1 | -2.33% | 
C(=N\Nc1ccc2ccccc2n1)/c1ccc2c(c1)OCO2 |  | 0.19 µM (active)
COc1cccc(Nc2ncccc2C(=O)O)c1 |  | 19 µM (active)
c1ccc(-n2ncc3c(N4CCCC4)ncnc32)cc1 |  | 4.26 µM (active)
CCOc1ccccc1C(=O)Nc1ccc2c(c1)N(C)C(=O)c1ccccc1S2 | -8.56% | 
O=C(C1CCN(CC2CCCCC2)CC1)N1CCCC1 | 6.5% | 
Cc1ccc(OC(=O)c2c(C)nn(-c3ccccc3)c2C)cc1 |  | 13.5 µM (active)
Cc1cc(N2CCN(c3cccc(C(F)(F)F)c3)CC2)n2nc(-c3ccccc3)nc2n1 | -0.73% | 
Cc1ccoc1C(=O)Nc1cccc(Oc2ccccc2)c1 |  | 6.75 µM (active)
O=C(CN(Cc1ccccc1)C(=O)c1ccc2c(c1)OCCO2)NCc1ccc2c(c1)OCO2 | -1.85% | 
CC(C)OCCCn1c(SCC(=O)c2ccccc2)nc2c(sc3ccccc32)c1=O | -0.642% | 
O=C(O)c1cc(S(=O)(=O)Nc2ccc3cn[nH]c3c2)ccc1Br | -5.78% | 
COC(=O)c1ccccc1NC(=O)Cn1c(=O)n(-c2cccc(C(F)(F)F)c2)c(=O)c2c(C)c(C)sc21 | -7.45% | 
COc1ccccc1NC(=O)C1=C(C)Nc2nc(SCC(=O)c3ccc(C)cc3)nn2C1c1ccccc1C (stereo not given) | 5.07% | 
CCOc1ccc(NS(=O)(=O)c2ccc(Cl)c(C(=O)N(C)Cc3cccnc3)c2)cc1 | 4.21% | 
CN(CC(=O)Nc1ccc(OC(F)(F)F)cc1)C(=O)C1CCC1 | -4% | 
CCOC(=O)c1c(C)[nH]c(CCC(=O)Nc2ccc(OC)c(OC)c2)c1C | -6.27% | 
Cc1ccccc1C(=O)Nc1ccc(N2CCCCCC2)cc1 |  | 10.7 µM (active)
Cc1c(C)n(Cc2ccc(Cl)cc2)c2ccc(C(=O)NCCc3ccc(S(N)(=O)=O)cc3)cc12 | -12% | 
COc1ccc(C(=O)N2CCCN(C)CC2)c(OC)c1 | 0.687% | 
COc1ccc(NC(=O)Cn2c(=O)cc(C)c3c(C)nn(-c4cccc(Cl)c4C)c32)cc1OC | 4.01% | 
Cc1ccc(OCC(=O)Nc2ccc(NC(=O)c3cccs3)cc2)c(C)c1 | -0.406% | 

Structure (SMILES) | activity change, negative = inhibition | Potency
CC(=O)Nc1ccc(S(=O)(=O)N2CCN(S(=O)(=O)c3cccs3)CC2)cc1 | -1.89% | 
COCCNC(=O)CSc1nc(-c2ccccc2)[nH]c1-c1ccc(C)cc1 | -6.21% | 
CN(C)c1ccc(C=C2C(=O)OC3(CCCC3)OC2=O)cc1 |  | 23.9 µM (active)
Cc1cc(NC(=O)COc2ccccc2C#N)no1 |  | 12 µM (active)
CCOc1ccc(-c2nonc2NC(=O)c2oc3ccc(C)cc3c2C)cc1OCC | -10.5% | 
N/C(=N\OC(=O)c1ccc([N+](=O)[O-])cc1)c1ccccn1 |  | 0.601 µM (active)
CCCc1cc(-c2n[nH]c(=S)n2Cc2ccccc2)cs1 | -0.86% | 
CN(CC(=O)Nc1ccc(N2CCOCC2)cc1)CC(=O)Nc1ccccc1[N+](=O)[O-] | 3.24% | 
Cc1[nH]n(C(N)=S)c(=O)c1N=Nc1ccc(Cl)cc1Cl |  | 10.7 µM (active)
CCc1ccccc1NC(=O)CN(C)C(=O)c1cc(C2CC2)nn1-c1ccccc1 | 2.08% | 
CC(C)Cn1c(N)c(C(=O)COC(=O)C2CCCN2C(=O)c2cccs2)c(=O)n(C)c1=O (stereo not given) | 2.54% | 
COc1ccc(OC)c(NC(=O)CSC2=Nc3ccccc3C3=NC(CC(=O)NCc4ccc(F)cc4)C(=O)N23)c1 (stereo not given) | -11% | 
Oc1ccc(-n2nnnc2SCc2c(F)cccc2Cl)cc1 | -3.56% | 
COc1ccc(C(=O)Nc2ccc(N3CCC(C)CC3)cc2)cc1Br | -1.07% | 
COc1ccc(OCCNC(=O)c2cc(C3CC3)nc3c2cnn3C(C)C)cc1 | -1.66% | 
CC1=C(C(=O)OCC(C)C)C(c2ccc(OCc3ccccc3)cc2)N2C(=O)CCSC2=N1 (stereo not given) | -7.41% | 
CC(=O)NCC(=O)N(Cc1ccco1)C1(C(=O)NC2CCCC2)CCCCC1 | -1.26% | 
Cc1ccnc(N2C(=O)c3ccc([N+](=O)[O-])cc3C2=O)c1 | -0.44% | 
COc1ccc(S(=O)(=O)NCCCCOc2ccc(Cl)cc2)cc1 | -0.503% | 
CC(=O)c1cccc(NC(=O)Nc2ccc(C)cc2)c1 |  | 4.78 µM (active)
CC(C)(C)c1ccc(OC2=CS(=O)(=O)c3ccccc32)cc1 |  | 15.1 µM (active)
O=C(Nc1ccccc1N1CCCC1)c1ccc2ccccc2c1 |  | 15.1 µM (active)
COc1ccc(-n2nc3c(c2NC(=O)c2ccc(N4C(=O)CCC4=O)cc2)CSC3)cc1 | 3.03% | 
CC(=O)Nc1ccc(/C=N/NC(=O)c2cccs2)cc1 |  | 12 µM (active)
C/C(=N\NC(N)=S)c1cccnc1 | 0.115% | 
CCN(CC)C(=O)c1nc[nH]c1C(=O)N(C)Cc1ccccc1 | -1.26% | 
Cc1ccc2nc(-c3cccc(Br)c3)cc(C(=O)Nn3cnnc3)c2c1 |  | 0.536 µM (active)

Structure (SMILES) | activity change, negative = inhibition | Potency
O=C(Nc1ccccc1F)C(c1ccccc1)N1Cc2ccccc2C1=O (stereo not given) | 4.63% | 
O=C(/C=C/c1ccco1)NC(=S)N1CCCCC1 | -16.9% | 
O=C(CNCc1ccc(Cl)cc1)Nc1cccc(C(=O)O)c1 | -5.42% | 
Cc1cc(/C=N/NC(=O)CC2(C)OCCO2)c(C)n1-c1ccc(Cl)c(Cl)c1 | -5.09% | 
CCN(CC(=O)NCc1ccc(Cl)cc1)C(=O)c1c(C)noc1C | -12.6% | 
CCOc1ccc(/C=C(\C#N)c2nc3ccccc3c(=O)[nH]2)cc1OC | -4.72% | 
c1ccc(-c2ccc(OCCN3CCOCC3)cc2)cc1 |  | 16.9 µM (active)
COc1ccc(-c2cn3cccnc3n2)cc1 |  | 13.5 µM (active)
CC1(C)O[C@@H]2[C@H](O1)[C@@H](COS(=O)(=O)O)O[C@H]2n1ccc(=O)[nH]c1=O | 3.4% | 
COc1cccc(C(=O)CC(=O)C(=O)Nc2ccc([N+](=O)[O-])cc2C)c1 | -0.0338% | 
Cc1cc(F)ccc1NC1(c2ccccc2)C(=O)c2ccccc2C1=O | -12.8% | 
O=C(Nc1cccc2cccnc12)c1cccc2c(Br)cccc12 | -2.63% | 
CCOc1ccccc1NC(=O)CN1CCN(S(=O)(=O)c2ccc(Br)cc2)CC1 | -12% | 
COC(=O)c1sc2ncccc2c1-n1c(C)ccc1C | -2.23% | 
CC1(C(=O)N/N=C/c2cc3c(cc2Br)OCO3)CC1(Br)Br (stereo not given) | -1.53% | 
CCOC(=O)N1CCN(Cc2nc3cc(NC(=O)CC)ccc3n2CC)CC1 | 0.0734% | 
COc1ccc(CCN2C(=O)c3oc4cc(C)cc(C)c4c(=O)c3C2c2ccccc2F)cc1OC (stereo not given) | -13.9% | 
Cc1cc(C)cc(NC(=O)C(c2ccccc2)N2CCN(CC(=O)N3CCCC3)CC2)c1 (stereo not given) | 3.43% | 
O=C(CSc1nc(=O)n2ccccc2n1)Nc1ccc2c(c1)OCCO2 | -14.3% | 
O=C(Nc1sc2c(c1C(=O)O)CCC2)c1ccccc1F |  | 26.9 µM (active)
N#CC(C(=O)c1ccc(S(=O)(=O)N2CCCCCC2)cc1)c1nc2ccccc2[nH]1 (stereo not given) | -13.5% | 
CC(C)(Oc1ccc(Cl)cc1)C(=O)OCC(=O)NCCc1ccc(S(N)(=O)=O)cc1 | 0.709% | 
CCn1c2ccccc2c2cc(CN3CCN(Cc4cccc(Cl)c4)CC3)ccc21 | -0.946% | 
CC(O)c1ccc(OCCN(C)c2ccccn2)cc1 (stereo not given) |  | 15.1 µM (active)
CCC(=O)N1c2ccc(S(=O)(=O)CCC(=O)N3CCN(c4ccccc4)CC3)cc2CC1C (stereo not given) | 0.169% | 
CCOC(=O)CSc1nnc(-c2ccc([N+](=O)[O-])cc2)o1 | -18% | 
CCCCc1cc(=O)oc2c(C)c(OCC(=O)N3CCC(C(N)=O)CC3)ccc12 | 6.74% | 

Structure (SMILES) | activity change, negative = inhibition | Potency
NC(=O)COc1ccc(NC(=O)c2ccccc2-c2ccccc2)cc1 | 0.603% | 
S=C(Cc1ccc(Cl)cc1)N1CCOCC1 | -1.16% | 
Cc1nc2ccccn2c(=O)c1NC(=O)c1c(F)cccc1F | 3.3% | 
Cc1ccc2oc(C(=O)Nc3ccc(S(=O)(=O)N4CCCCCC4)cc3)cc(=O)c2c1 | -1.02% | 
O=C(CCCCCNC(=O)c1ccccc1)N/N=C/c1ccccc1 | 0.301% | 
Cc1ccc(-n2ncc3c(=O)n(Cc4cccc(C(F)(F)F)c4)cnc32)cc1C | -6.53% | 
CCC(C(=O)Nc1cccc(Cl)c1C)n1nc(-c2ccc(C)cc2)ccc1=O (stereo not given) | 3.5% | 
COc1ccc(-c2cc(-c3ccccc3)nc3c2COc2ccc(Cl)cc2-3)cc1 | -0.771% | 
CCc1cc2c(N3CCN(c4nnc(CC)s4)CC3)ncnc2s1 | -1.27% | 
CC(=O)OCc1cc2cc(C)ccc2[nH]c1=O | 0.564% | 
COc1ccc(NC(=S)N2CCCC(CO)C2)c(OC)c1 (stereo not given) | -3.78% | 
O=C(/C=C/c1cn(-c2ccccc2)nc1-c1ccc2c(c1)OCCO2)NCCCN1CCOCC1 | -10.5% | 
CCOC(=O)c1ccc(NC(=O)Cn2c(=O)cc(C)c3c(C)nn(-c4cccc(F)c4)c32)cc1 | -1.71% | 
CC(=O)Nc1ccc(NC(=O)c2ccc3c(c2)C(=O)N(c2ccccc2C)C3=O)cc1 | -1.2% | 
Cc1ccc(-n2c(CNc3ccc(F)cc3)nnc2SCC(=O)N2CCOCC2)cc1 | 5.25% | 
O=C(CCNC(=O)c1ccc([N+](=O)[O-])cc1)NC1CCCCC1 | -0.597% | 
Nc1ccc(S(=O)(=O)Nc2nccc(/C=C/c3ccc(Br)s3)n2)cc1 | -10.2% | 
O=C(COc1ccccc1Cl)Nc1ccccc1C(=O)NC1CC1 | -17.7% | 
O=C(Nc1cc2ccccc2oc1=O)C1CCCCC1 |  | 2.39 µM (active)
COc1ccc(C2=NN(C(=O)c3cccnc3)C(c3ccccc3)C2)cc1 (stereo not given) | -10.9% | 
CCc1ccc(Sc2cc(C(=O)NCCCOC(C)C)c3ccccc3n2)cc1 | -16.5% | 
Nc1c(C(=O)OCC(=O)Nc2ccc(OC(F)F)cc2)[nH]c(=O)[nH]c1=O | -1.54% | 
Cc1cccc(NC(=O)COc2ccc(Br)cc2C)n1 |  | 3.38 µM (active)
O=C(CSCc1ccc(Cl)cc1)N1CCCCC1 |  | 16.9 µM (active)
